# This excerpt belongs to a sample that is enriched for the strongest signals.
# B1: Gal 4 (Homo sapiens), Q8K419 (protein)
# chain: MAYVPAPGYQPTYNPTLPYKRPIPGGLSVGMSVYIQGMAKENMRRFHVNFAVGQDDGADVAFHFNPRFDGWDKVVFNTMQSGQWGKEEKKKSMPFQKGKHFELVFMVMPEHYKVVVNGNSFYEYGHRLPVQMVTHLQVDGDLELQSINFLGGQPAAAPYPGAMTIPAYPAGSPGYNPPQMNTLPVMTGPPVFNPRVPYVGALQGGLTVRRTIIIKGYVLPTARNFVINFKVGSSGDIALHLNPRIGDSVVRNSFMNGSWGAEERKVAYNPFGPGQFFDLSIRCGMDRFKVFANGQHLFDFSHRFQAFQMVDTLEINGDITLSYVQI
# Columns and labels:
# Test in all cases: glycan array binding signal (z-score within array); higher = stronger binding
# Conditions in all cases: glycan notation: IUPAC condensed, linker removed
# Fuc(a1-2)Gal = molecular target: Fuc(a1-2)Gal
# Summary of the method: (§1)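 The binding signal is a Z-score computed within each array. Data were drawn from 3228 arrays in the Consortium for Functional Glycomics database, restricted to those with a known protein sequence. Scores were averaged over arrays of the same protein sequence at different concentrations or buffers, and over linkers, and negative values can be taken as non-binding.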
# [1] = molecular target: Fuc(a1-2)Gal(b1-3)GlcNAc(b1-3)[Fuc(a1-2)Gal(b1-3)GlcNAc(b1-6)]GalNAc
# Summary of the method: as §1
# [2] = molecular target: Fuc(a1-2)Gal(b1-3)GlcNAc6S
# Summary of the method: as §1
# [3] = molecular target: Fuc(a1-2)Gal(b1-4)GlcNAc(b1-2)Man(a1-3)[Fuc(a1-2)Gal(b1-4)GlcNAc(b1-2)Man(a1-6)]Man(b1-4)GlcNAc(b1-4)[Fuc(a1-6)]GlcNAc
# Summary of the method: as §1
# [4] = molecular target: Fuc(a1-2)Gal(b1-4)GlcNAc(b1-3)GalNAc
# Summary of the method: as §1
# [5] = molecular target: Fuc(a1-2)Gal(b1-4)GlcNAc(b1-3)[Fuc(a1-2)Gal(b1-4)GlcNAc(b1-6)]GalNAc
# Summary of the method: as §1
# [6] = molecular target: Fuc(a1-2)[Gal(a1-3)]Gal(b1-3)GalNAc
# Summary of the method: as §1
# [7] = molecular target: Fuc(a1-2)[Gal(a1-3)]Gal(b1-3)GlcNAc
# Summary of the method: as §1
# [8] = molecular target: Fuc(a1-2)[Gal(a1-3)]Gal(b1-4)Glc
# Summary of the method: as §1
# [9] = molecular target: Fuc(a1-2)[Gal(a1-3)]Gal(b1-4)GlcNAc(b1-3)GalNAc
# Summary of the method: as §1
# [10] = molecular target: Fuc(a1-2)[GalNAc(a1-3)]Gal
# Summary of the method: as §1
# [11] = molecular target: Fuc(a1-2)[GalNAc(a1-3)]Gal(b1-3)GlcNAc
# Summary of the method: as §1
# [12] = molecular target: Fuc(a1-2)[GalNAc(a1-3)]Gal(b1-3)GlcNAc(b1-2)Man(a1-3)[Fuc(a1-2)[GalNAc(a1-3)]Gal(b1-3)GlcNAc(b1-2)Man(a1-6)]Man(b1-4)GlcNAc(b1-4)GlcNAc
# Summary of the method: as §1
# [13] = molecular target: Fuc(a1-2)[GalNAc(a1-3)]Gal(b1-3)GlcNAc(b1-6)GalNAc
# Summary of the method: as §1
# [14] = molecular target: Fuc(a1-2)[GalNAc(a1-3)]Gal(b1-4)Glc
# Summary of the method: as §1
# [15] = molecular target: Gal(a1-4)Gal(b1-4)GlcNAc(b1-2)Man(a1-3)[Gal(a1-4)Gal(b1-4)GlcNAc(b1-2)Man(a1-6)]Man(b1-4)GlcNAc(b1-4)GlcNAc
# Summary of the method: as §1
# Gal(b1-2)Gal = molecular target: Gal(b1-2)Gal
# Summary of the method: as §1
# Gal(b1-3)Gal = molecular target: Gal(b1-3)Gal
# Summary of the method: as §1
# [16] = molecular target: Gal(b1-3)GalNAc(a1-3)[Fuc(a1-2)]Gal(b1-4)Glc
# Summary of the method: as §1
# [17] = molecular target: Gal(b1-3)GalNAc(a1-3)[Fuc(a1-2)]Gal(b1-4)GlcNAc
# Summary of the method: as §1
# [18] = molecular target: Gal(b1-3)[Fuc(a1-4)]GlcNAc(b1-2)Man(a1-3)[Gal(b1-3)[Fuc(a1-4)]GlcNAc(b1-2)Man(a1-6)]Man(b1-4)GlcNAc(b1-4)[Fuc(a1-6)]GlcNAc
# Summary of the method: as §1
# [19] = molecular target: Gal(b1-3)[Fuc(a1-4)]GlcNAc(b1-6)GalNAc
# Summary of the method: as §1
# [20] = molecular target: Gal(b1-4)GalNAc(a1-3)[Fuc(a1-2)]Gal(b1-4)GlcNAc
# Summary of the method: as §1
# [21] = molecular target: Gal(b1-4)GlcNAc(a1-6)Gal(b1-4)GlcNAc
# Summary of the method: as §1
# [22] = molecular target: Gal(b1-4)GlcNAc(b1-3)Gal(b1-4)Glc
# Summary of the method: as §1
# [23] = molecular target: Gal(b1-4)GlcNAc(b1-3)Gal(b1-4)[Fuc(a1-3)GlcNAc(b1-6)]Gal(b1-4)Glc
# Summary of the method: as §1
# [24] = molecular target: Gal(b1-4)GlcNAc(b1-6)[Gal(b1-3)]GalNAc
# Summary of the method: as §1
# Gal3S(b1-4)GlcNAc = molecular target: Gal3S(b1-4)GlcNAc
# Summary of the method: as §1
# GalNAc(b1-3)GalNAc = molecular target: GalNAc(b1-3)GalNAc
# Summary of the method: as §1
# GalNAc(b1-4)Gal(b1-4)Glc = molecular target: GalNAc(b1-4)Gal(b1-4)Glc
# Summary of the method: as §1
# GalNAc(b1-4)GlcNAc = molecular target: GalNAc(b1-4)GlcNAc
# Summary of the method: as §1
# Kdn(a2-3)Gal(b1-4)Glc = molecular target: Kdn(a2-3)Gal(b1-4)Glc
# Summary of the method: as §1
# [25] = molecular target: Man(a1-2)Man(a1-3)[Man(a1-2)Man(a1-6)]Man(a1-6)[Man(a1-2)Man(a1-2)Man(a1-3)]Man(b1-4)GlcNAc(b1-4)GlcNAc
# Summary of the method: as §1
# [26] = molecular target: Neu5Ac(a2-3)Gal(b1-3)GlcNAc(b1-3)Gal(b1-3)GlcNAc
# Summary of the method: as §1
# [27] = molecular target: Neu5Ac(a2-3)Gal(b1-4)GlcNAc(b1-2)Man
# Summary of the method: as §1
# [28] = molecular target: Neu5Ac(a2-3)Gal(b1-4)[Fuc(a1-3)]GlcNAc(b1-3)Gal(b1-4)[Fuc(a1-3)]GlcNAc(b1-3)Gal(b1-4)[Fuc(a1-3)]GlcNAc
# Summary of the method: as §1
# [29] = molecular target: Neu5Ac(a2-3)[GalNAc(b1-4)]Gal(b1-4)GlcNAc(b1-3)GalNAc
# Summary of the method: as §1
# [30] = molecular target: Neu5Ac(a2-6)Gal(b1-4)GlcNAc(b1-2)Man(a1-3)[Neu5Ac(a2-6)Gal(b1-4)GlcNAc(b1-2)Man(a1-6)]Man(b1-4)GlcNAc(b1-4)GlcNAc
# Summary of the method: as §1
# [31] = molecular target: Neu5Ac(a2-6)Gal(b1-4)GlcNAc(b1-2)Man(a1-6)[Man(a1-3)]Man(b1-4)GlcNAc(b1-4)GlcNAc
# Summary of the method: as §1
# [32] = molecular target: Neu5Ac(a2-6)GlcNAc(b1-4)GlcNAc
# Summary of the method: as §1
# Neu5Ac(a2-8)Neu5Ac = molecular target: Neu5Ac(a2-8)Neu5Ac
# Summary of the method: as §1
# Neu5Ac(b2-6)GalNAc = molecular target: Neu5Ac(b2-6)GalNAc
# Summary of the method: as §1
# [33] = molecular target: Neu5Ac9Ac(a2-3)Gal(b1-4)GlcNAc
# Summary of the method: as §1
binder,measurement,setting,value
B1,glycan array binding signal (z-score),Fuc(a1-2)Gal,-0.2
same,glycan array binding signal (z-score),[1],-0.088
same,glycan array binding signal (z-score),[2],1.3
same,glycan array binding signal (z-score),[3],-0.202
same,glycan array binding signal (z-score),[4],-0.199
same,glycan array binding signal (z-score),[5],-0.189
same,glycan array binding signal (z-score),[6],0.833
same,glycan array binding signal (z-score),[7],2.91
same,glycan array binding signal (z-score),[8],3.5
same,glycan array binding signal (z-score),[9],-0.006
same,glycan array binding signal (z-score),[10],-0.2
same,glycan array binding signal (z-score),[11],4.09
same,glycan array binding signal (z-score),[12],1.51
same,glycan array binding signal (z-score),[13],1.99
same,glycan array binding signal (z-score),[14],9.63
same,glycan array binding signal (z-score),[15],-0.194
same,glycan array binding signal (z-score),Gal(b1-2)Gal,-0.201
same,glycan array binding signal (z-score),Gal(b1-3)Gal,0.459
same,glycan array binding signal (z-score),[16],13.2
same,glycan array binding signal (z-score),[17],2.3
same,glycan array binding signal (z-score),[18],-0.174
same,glycan array binding signal (z-score),[19],-0.193
same,glycan array binding signal (z-score),[20],2.3
same,glycan array binding signal (z-score),[21],-0.188
same,glycan array binding signal (z-score),[22],1.11
same,glycan array binding signal (z-score),[23],-0.185
same,glycan array binding signal (z-score),[24],-0.059
same,glycan array binding signal (z-score),Gal3S(b1-4)GlcNAc,-0.136
same,glycan array binding signal (z-score),GalNAc(b1-3)GalNAc,-0.182
same,glycan array binding signal (z-score),GalNAc(b1-4)Gal(b1-4)Glc,-0.211
same,glycan array binding signal (z-score),GalNAc(b1-4)GlcNAc,-0.18
same,glycan array binding signal (z-score),Kdn(a2-3)Gal(b1-4)Glc,-0.243
same,glycan array binding signal (z-score),[25],-0.178
same,glycan array binding signal (z-score),[26],0.182
same,glycan array binding signal (z-score),[27],-0.197
same,glycan array binding signal (z-score),[28],-0.198
same,glycan array binding signal (z-score),[29],-0.147
same,glycan array binding signal (z-score),[30],-0.187
same,glycan array binding signal (z-score),[31],-0.204
same,glycan array binding signal (z-score),[32],-0.205
same,glycan array binding signal (z-score),Neu5Ac(a2-8)Neu5Ac,-0.203
same,glycan array binding signal (z-score),Neu5Ac(b2-6)GalNAc,-0.196
same,glycan array binding signal (z-score),[33],-0.189

# From the supplement of paper PMC8728848
